Assay outcomes as filed in PubChem BioAssay.
HDAC3 inh = HDAC3 deacetylase inhibitors, primary screen, biochemical, fluorescence, cell-free homogeneous | recombinant HDAC3, fluorogenic peptide/trypsin coupled | inhibition, % at 8.3 µM | 320,000 tested, 0.15% active; in the data active = inhibition above about 26%, passing the limit was not always enough
CHT inh = inhibitors of human choline transporter CHT | 310,000 tested, 0.86% active | CHT-expressing cells, membrane potential dye, choline response; hits give low values | High affinity choline transporter 1 (Homo sapiens), Q9GZV3 | B-score at 10 µM;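 active = B-score over 3 SD under the library average, and starting fluorescence ratio not unusually high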;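 note: choline stimulus applied at its EC90 after an EC20 pre-addition; B-score computed on integrated fluorescence ratio after choline addition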
CHT PAM = CHT positive allosteric modulators, primary screen, cell-based, membrane potential dye, choline EC20 | High affinity choline transporter 1 (Homo sapiens), Q9GZV3 | CHT-expressing cells; hits give high values; LV-AA mutant CHT in HEK293 cells | B-score at 10 µM | 310,000 tested, 0.49% active;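 active = initial fluorescence not abnormally high and integrated response B-score, plate-corrected, over 3 SD above library mean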
TMEM16A act = TMEM16A chloride channel activators or potentiators, primary screen, cell-based, HTS; Anoctamin-1 (Mus musculus), Q8BHY3; HEK293 TMEM16A/YFP-H148Q/I152L, iodide quench fluorescence; hits give low values; B-score at 10 µM; 340,000 tested, 0.3% active; AID 623877, 2012;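 active = fluorescence-ratio B-score plate-corrected deviation score at least 3 library SD below zero, with starting fluorescence score within 5 deviations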;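 note: channel opened by trigger with iodide after compound preincubation; score built on the fluorescence ratio of max minus min over baseline; more negative score means more quench and so TMEM16A activation or potentiation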
Target sequence (Q8BHY3 whole entry, looked up): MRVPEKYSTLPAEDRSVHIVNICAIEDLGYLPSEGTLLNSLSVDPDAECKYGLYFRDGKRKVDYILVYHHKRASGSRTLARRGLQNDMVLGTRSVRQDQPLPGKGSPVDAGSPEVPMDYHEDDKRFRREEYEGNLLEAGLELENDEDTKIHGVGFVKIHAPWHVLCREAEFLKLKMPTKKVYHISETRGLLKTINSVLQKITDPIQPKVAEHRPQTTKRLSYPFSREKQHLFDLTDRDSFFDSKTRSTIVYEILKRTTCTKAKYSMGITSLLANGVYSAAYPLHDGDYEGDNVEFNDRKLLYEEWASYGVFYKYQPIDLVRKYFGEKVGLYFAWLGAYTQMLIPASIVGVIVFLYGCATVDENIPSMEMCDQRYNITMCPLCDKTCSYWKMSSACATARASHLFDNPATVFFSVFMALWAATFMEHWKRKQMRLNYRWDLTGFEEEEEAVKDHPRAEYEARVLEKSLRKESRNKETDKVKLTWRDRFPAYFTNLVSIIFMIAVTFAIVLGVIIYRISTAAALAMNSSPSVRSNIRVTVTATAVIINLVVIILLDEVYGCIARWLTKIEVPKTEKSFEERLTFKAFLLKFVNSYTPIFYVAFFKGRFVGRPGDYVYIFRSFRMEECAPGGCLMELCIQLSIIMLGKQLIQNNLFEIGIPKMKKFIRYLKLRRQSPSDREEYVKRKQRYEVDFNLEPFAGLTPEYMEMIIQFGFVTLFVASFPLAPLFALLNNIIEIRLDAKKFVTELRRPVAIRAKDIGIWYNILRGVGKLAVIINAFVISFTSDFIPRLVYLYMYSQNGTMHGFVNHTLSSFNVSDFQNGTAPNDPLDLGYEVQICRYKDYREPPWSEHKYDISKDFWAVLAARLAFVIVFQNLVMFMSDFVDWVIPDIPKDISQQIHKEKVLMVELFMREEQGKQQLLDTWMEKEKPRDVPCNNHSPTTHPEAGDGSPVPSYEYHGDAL
PHOSPHO1 inh = PubChem AID 1565 | recombinant PHOSPHO1, absorbance phosphatase assay | 290,000 tested, 1.1% active | inhibition, % at 13.3 µM; in the data active = inhibition above about 60%
ANO1 block = TMEM16A chloride channel inhibitors, primary screen, cell-based, HTS; HEK293 TMEM16A/YFP iodide influx fluorescence, ionomycin; 310,000 tested, 1.2% active; AID 588511, 2011; normalized B-score (activity score, 25-100; higher = stronger inhibition) at 10 µM;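 active = ratio plate-corrected score three or more library SD toward inhibition, starting fluorescence score within five deviations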;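 note: score derived from kinetic fluorescence span divided by baseline fluorescence per well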
CHT block conf = CHT inhibitors, confirmation, cell-based, membrane potential dye, duplicate; shares compounds with CHT inh; CHT-expressing cells, choline membrane potential dye; LV-to-AA substituted CHT, HEK293 cells; CHT activity remaining % of control (hits give low values), % at 10 µM; 2,400 tested, 70% active; AID 493221, 2011;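 active = choline transporter activity left, mean of duplicates at 10 µM, below buffer-only control mean minus 3 SD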;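 note: depolarization triggered by choline at its EC90 following an EC20 pre-addition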
HEK293 MPD ctr = membrane potential effects in parental HEK293, counter-screen for CHT inhibitor project, cell-based, membrane potential dye; 2,400 tested, 4% active; shares compounds with CHT inh; choline response; active = decrease or increase beyond buffer ±3SD; membrane potential ratio readout (active if shifted either direction beyond buffer ±3SD; no single direction) at 10 µM;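 note: parental cells lack the transporter so any hit is non-specific; ratio is peak minus trough fluorescence over baseline after EC90 choline challenge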
Numbers stand for hits. Hits are enriched below; roughly 3.2% of the tested compounds scored in any of these assays.

How did O=C(O)CCC(=O)NN1C(=O)c2ccccc2NC1c1ccc(F)cc1 (centres undefined) do in these assays?
HDAC3 inh: inactive; CHT inh: inactive; CHT PAM: inactive; TMEM16A act: inactive; PHOSPHO1 inh: inactive; ANO1 block: inactive

How did Cc1cc(C)cc(NC(=O)Cn2c(=O)oc3cc(S(=O)(=O)N4CCC(C)CC4)ccc32)c1 do in these assays?
HDAC3 inh: inactive; CHT inh: inactive; CHT PAM: inactive; TMEM16A act: inactive; PHOSPHO1 inh: inactive; ANO1 block: inactive

Results for CCn1c(SCC(=O)NCC(=O)Nc2ccc(F)cc2)nnc1-c1cccs1 ?
HDAC3 inh: inactive; CHT inh: -6; CHT PAM: inactive; TMEM16A act: inactive; PHOSPHO1 inh: inactive; ANO1 block: inactive; CHT block conf: inactive; HEK293 MPD ctr: inactive

How did C=CCNC(=O)CSc1nc2ccccc2c(=O)n1CCc1ccc(OC)c(OC)c1 do in these assays?
HDAC3 inh: inactive; CHT inh: inactive; CHT PAM: inactive; TMEM16A act: inactive; PHOSPHO1 inh: inactive; ANO1 block: inactive

What do the screens show for `CC1=NN(C(N)=S)C(=O)C1N=Nc1c(Br)cc(Br)cc1Br` (centres undefined)?
HDAC3 inh: inactive; CHT inh: -7.65; CHT PAM: inactive; TMEM16A act: inactive; PHOSPHO1 inh: inactive; ANO1 block: 100; CHT block conf: 31.1%; HEK293 MPD ctr: inactive

Results for Cc1cc(Cl)ccc1OCCCC(=O)N1CCN(C(=O)c2ccco2)CC1 ?
HDAC3 inh: inactive; CHT inh: -5.3; CHT PAM: inactive; TMEM16A act: inactive; PHOSPHO1 inh: inactive; ANO1 block: inactive; CHT block conf: 68%; HEK293 MPD ctr: inactive

What do the screens show for `O=C(NC1CCCCCC1)C1c2ccccc2C(=O)N1Cc1ccco1` (centres undefined)?
HDAC3 inh: inactive; CHT inh: -5.66; CHT PAM: inactive; TMEM16A act: inactive; PHOSPHO1 inh: inactive; ANO1 block: inactive; CHT block conf: inactive; HEK293 MPD ctr: -8.35

How did C#CCOCCOCCOCCNc1nc(N2CCN(C(=O)CCCCCCCCCCNC(=O)Cn3cc(CCCCCN)nn3)CC2)nc(N2CCN(C(=O)CCCCCCCCCCNC(=O)[C@@H]([C@H](C)O)n3cc(C)nn3)CC2)n1 do in these assays?
HDAC3 inh: inactive; CHT inh: inactive; CHT PAM: inactive; TMEM16A act: inactive; ANO1 block: inactive

Results for Cc1cccc(N2CCN(C(=O)CCCn3c(=O)[nH]c4ccsc4c3=O)CC2C)c1 (centres undefined) ?
HDAC3 inh: inactive; CHT inh: -10.9; CHT PAM: inactive; TMEM16A act: inactive; PHOSPHO1 inh: inactive; ANO1 block: inactive; CHT block conf: 18.7%; HEK293 MPD ctr: inactive

How did Cc1ccnc(NC(=O)CN2C(=O)c3ccccc3S2(=O)=O)c1 do in these assays?
HDAC3 inh: inactive; CHT inh: inactive; CHT PAM: inactive; TMEM16A act: inactive; ANO1 block: inactive

Results for Cc1cc2c(ncn2Cc2ccccc2)c([N+](=O)[O-])c1C ?
HDAC3 inh: inactive; CHT inh: -5.3; CHT PAM: inactive; TMEM16A act: inactive; PHOSPHO1 inh: inactive; ANO1 block: inactive; CHT block conf: 50.7%; HEK293 MPD ctr: inactive

How did Cc1cc(C)c(NC(=O)c2ccc3c(c2)C(=O)N(Cc2cccnc2)C3=O)c(C)c1 do in these assays?
HDAC3 inh: inactive; CHT inh: inactive; CHT PAM: inactive; TMEM16A act: inactive; PHOSPHO1 inh: inactive; ANO1 block: inactive

How did COc1ccc(-n2c(=S)[nH]c3cc(C(=O)NCCCN4CCOCC4)ccc3c2=O)cc1 do in these assays?
HDAC3 inh: inactive; CHT inh: -5.2; CHT PAM: inactive; TMEM16A act: inactive; PHOSPHO1 inh: inactive; ANO1 block: inactive; CHT block conf: 47%; HEK293 MPD ctr: inactive

How did O=C(COC(=O)c1cccc(C(=O)OCC(=O)NC2CCCCC2)n1)NC1CCCCC1 do in these assays?
HDAC3 inh: inactive; CHT inh: inactive; CHT PAM: inactive; TMEM16A act: inactive; PHOSPHO1 inh: inactive; ANO1 block: inactive

How did CN1CCN(c2oc(Cc3cccc4ccccc34)nc2C#N)CC1 do in these assays?
HDAC3 inh: inactive; CHT inh: -7; CHT PAM: inactive; TMEM16A act: inactive; PHOSPHO1 inh: inactive; ANO1 block: inactive; CHT block conf: 62%; HEK293 MPD ctr: inactive

Results for O=C(NCc1ccc(Cl)cc1)c1ccc(CNc2c(N3CCCC3)c(=O)c2=O)cc1 ?
CHT inh: -6.24; CHT PAM: inactive; TMEM16A act: inactive; PHOSPHO1 inh: inactive; ANO1 block: inactive; CHT block conf: inactive; HEK293 MPD ctr: inactive

Results for CCN1CCCC1CNC(=O)c1cc2c(C)nc3ccccc3c2o1 (centres undefined) ?
HDAC3 inh: inactive; CHT inh: inactive; CHT PAM: inactive; TMEM16A act: inactive; PHOSPHO1 inh: inactive; ANO1 block: inactive

Results for COc1cc2c(cc1OC)C(c1cccs1)N(C(=O)c1cccnc1)CC2 (centres undefined) ?
HDAC3 inh: inactive; CHT inh: -5.7; CHT PAM: inactive; TMEM16A act: inactive; PHOSPHO1 inh: inactive; ANO1 block: inactive; CHT block conf: inactive; HEK293 MPD ctr: inactive
